# Tests used:
# Experiment in all cases: pooled miR-30 sensor sort-seq; sequence = guide strand
# Settings in all cases: shRNA
# [1] = biological target: RET
# [2] = biological target: REST
# [3] = biological target: RERG
# [4] = biological target: REPS2
# [5] = biological target: RGS9
# [6] = biological target: RNPC3
# [7] = biological target: RPS6KA5
# [8] = biological target: RWDD2B
# [9] = biological target: RXFP4
# [10] = biological target: RTTN
# [11] = biological target: RYK
# [12] = biological target: RYR2
# [13] = biological target: SASH1
# [14] = biological target: SCGB1D4
# Further: reference of the scale not given here.
sequence,measurement,setting,value
TTCCGGTTGAGAACCAGCCTAT,sensor-assay potency score (higher = more potent),[1],-0.898
TACACTTGTAGACTCGCTCATT,sensor-assay potency score (higher = more potent),[2],-0.726
TTCATCTTCATCAATTTCCTGA,sensor-assay potency score (higher = more potent),[2],0.487
TAGATTTGAAGTGATACTGTAG,sensor-assay potency score (higher = more potent),[2],0.294
TTTAACTGGAATCCGACCCTGG,sensor-assay potency score (higher = more potent),[1],0.235
TTTGTTTCCAACCAAGATGAGA,sensor-assay potency score (higher = more potent),[3],-1.39
TATTTGAACTGTAAATATCTGG,sensor-assay potency score (higher = more potent),[2],-0.000404
TTCAATAAGGACTTGCTCCTTC,sensor-assay potency score (higher = more potent),[2],0.499
TTGGATATCTTGGAAACCCAGT,sensor-assay potency score (higher = more potent),[1],-0.723
TTCTTTGACATCATAAAGCGAG,sensor-assay potency score (higher = more potent),[4],-0.889
TAATTTTTCTTACTGTACCTGG,sensor-assay potency score (higher = more potent),[3],0.0466
TTGACATAGTACTCGCGCTGTT,sensor-assay potency score (higher = more potent),[4],-0.809
TCGTCGTACACGGTCACCGGGA,sensor-assay potency score (higher = more potent),[1],-0.762
TTGTCTGGCCTCTCCATCCGGT,sensor-assay potency score (higher = more potent),[1],-0.338
TTGCAGAACATCACTTCCTGTC,sensor-assay potency score (higher = more potent),[5],0.603
TTGCCATCTATGTTGATCCAGC,sensor-assay potency score (higher = more potent),[5],-0.689
TTTGCTAGGATTGTGCTGGAAG,sensor-assay potency score (higher = more potent),[6],-0.549
TAATTCATCTCGAATGACTGGC,sensor-assay potency score (higher = more potent),[7],0.637
TTGATAGTAAAGTAGACTTTTG,sensor-assay potency score (higher = more potent),[8],-1.18
TCAACTGACTGGACTGTGCTTC,sensor-assay potency score (higher = more potent),[8],0.407
TAGAAGGGCGGCTCTCCCGGGG,sensor-assay potency score (higher = more potent),[9],-0.734
TTCTTCACTATGACTACCCAAA,sensor-assay potency score (higher = more potent),[10],-0.98
TAACTGTTTTGACAAATGCTTG,sensor-assay potency score (higher = more potent),[11],-1.47
TAGCTGGTGGTGATGACGCCCA,sensor-assay potency score (higher = more potent),[9],-0.885
TATTGCTATATCCTTCACCTTG,sensor-assay potency score (higher = more potent),[11],-0.912
TCTTGCAGAGGGCACCTCCGAA,sensor-assay potency score (higher = more potent),[9],-1.29
AACTTCACCAGGACACCCCAGA,sensor-assay potency score (higher = more potent),[9],-1.12
TAGGAATTTGACAGGCATCGGA,sensor-assay potency score (higher = more potent),[9],0.2
TTGTAGCACATTTTCCTTCGTT,sensor-assay potency score (higher = more potent),[11],0.000719
TTTTTCGTCAGATACATCCAGG,sensor-assay potency score (higher = more potent),[8],-0.29
TTGAAGACAAACCATTTCCCAG,sensor-assay potency score (higher = more potent),[11],-0.946
TCAGGAGACAGTACAGCACAGG,sensor-assay potency score (higher = more potent),[9],-0.981
TTTTCATCTATTAAAATCCCAT,sensor-assay potency score (higher = more potent),[11],-0.695
TTCCACACAAACAACACCAGGT,sensor-assay potency score (higher = more potent),[8],0.95
TAGAGATTTCTGATTTTCCTGA,sensor-assay potency score (higher = more potent),[10],0.353
TACAGCACAGGGTTGAGGCAGC,sensor-assay potency score (higher = more potent),[9],-0.483
TCCATTAACACTGAACACTTTT,sensor-assay potency score (higher = more potent),[8],-0.901
TTGGACATGTGTAAGTTTCTTG,sensor-assay potency score (higher = more potent),[8],0.645
TTCATTATTATCCATCACCGAA,sensor-assay potency score (higher = more potent),[12],-1.08
AGGAATTTGACAGGCATCGGAG,sensor-assay potency score (higher = more potent),[9],-1.05
TTGTCTGTGATCTTAACTTGAA,sensor-assay potency score (higher = more potent),[11],-0.554
TAGCGAGCAACGCTCAGCGCTG,sensor-assay potency score (higher = more potent),[9],-1.3
TTTTTGTAGCACATTTTCCTTC,sensor-assay potency score (higher = more potent),[11],-0.15
TCTTCTTTTCAATACAATCTTT,sensor-assay potency score (higher = more potent),[8],-0.675
TAGACGTTGAGGACAGTGGCCG,sensor-assay potency score (higher = more potent),[9],0.159
TTGAAGACGAAGGTGTCTGAAG,sensor-assay potency score (higher = more potent),[9],-0.402
TTTCATACTATGAAGGTGCAAA,sensor-assay potency score (higher = more potent),[11],-0.131
TTACTGCACAACAAACCCCTAC,sensor-assay potency score (higher = more potent),[11],-0.546
TCAGTATACAAACATCTCCATG,sensor-assay potency score (higher = more potent),[8],-1.45
TTTCAGTTCTGCTACAGCCAGC,sensor-assay potency score (higher = more potent),[8],-0.902
TTGCTTGCGACCCACCGCCTGC,sensor-assay potency score (higher = more potent),[9],-0.81
TAGAATATTCTTTCTTTTGCAT,sensor-assay potency score (higher = more potent),[8],0.0563
TAACACTGAACACTTTTTCTTC,sensor-assay potency score (higher = more potent),[8],-0.298
TTGTATTATCTCCTTTTCCAGA,sensor-assay potency score (higher = more potent),[11],-1.16
TTCAGTATACAAACATCTCCAT,sensor-assay potency score (higher = more potent),[8],0.0635
TATTCGAGACACATCTACCTTC,sensor-assay potency score (higher = more potent),[12],0.298
TATTCGGTAACCATCTTTCAGG,sensor-assay potency score (higher = more potent),[11],-0.693
TTTAGAGTTATCCTCTCTCTGG,sensor-assay potency score (higher = more potent),[11],-0.8
TAGATGAACTTGAACGTGCCGA,sensor-assay potency score (higher = more potent),[13],0.105
TTAAAAGATATCTGATCGGTGC,sensor-assay potency score (higher = more potent),[14],0.0419

# Source: the OligoGym collection
